Results on ten molecules are retold here after the supplement of paper PMC4022240.

± gives the standard deviation.

Common to all, as to experiment: peptide microarray binding signal (635 nm), min-max normalized on array (fraction of array maximum); higher = stronger binding
Details in all cases: peptide region: H3 1-13

Test [1] has as its target T1, HaloTag-ATRX ADD domain (163-292).
T1 chain: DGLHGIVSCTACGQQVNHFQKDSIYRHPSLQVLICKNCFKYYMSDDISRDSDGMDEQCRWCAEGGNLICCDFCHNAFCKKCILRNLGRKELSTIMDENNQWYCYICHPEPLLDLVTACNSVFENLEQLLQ
As to the method:
(§1)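 Histone 13-mer peptides were synthesized as cellulose conjugates with a C-terminal 20-atom PEG linker and printed in triplicate on nitrocellulose. The sequence given is the unmodified backbone; PTMs (Kme1/2/3, Kac, Sph/Tph, Rme/Rme2a/Rme2s, Rcit) are listed in the label and the 'peptide modifications' condition. Slides were probed at 4 °C for 1 h with biotin-labelled (HQ)5-HaloTag reader fusions (ATRX-ADD, ING2-PHD) then streptavidin-Alexa647, or with rabbit histone antibodies then anti-rabbit Alexa647. The mean 635 nm signal of the triplicate spots was scaled 0-1 between the lowest and highest values on each array.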

In test [2] the target is HaloTag-ING2 PHD (mouse Ing2 200-280). As to the method: as §1
Test [3] concerns the target anti-H3K4me3 antibody ab8580. As to the method: as §1
Test [4] has as its target anti-H3K9me3 antibody ab8898. As for the experimental part:
as §1

[5] abbreviates: peptide modifications: H3R2cit H3K9me2, binder concentration: 1:2,000 dilution.
Setting [6] is: peptide modifications: H3R2cit H3K9me2, binder concentration: 1:10,000 dilution.
The mark [7] stands for this setting: peptide modifications: H3K4me3 H3K9me3, binder concentration: 1:2,000 dilution.
Setting [8] is: peptide modifications: H3K4me3 H3K9me3, binder concentration: 1:10,000 dilution.
Where [9] appears, read: peptide modifications: H3K9me2 H3S10ph, binder concentration: 1:2,000 dilution.
The mark [10] stands for this setting: peptide modifications: H3K9me2 H3S10ph, binder concentration: 1:10,000 dilution.
Where [11] appears, read: peptide modifications: H3R2cit H3K9ac, binder concentration: 1:2,000 dilution.
The mark [12] stands for this setting: peptide modifications: H3R2cit H3K9ac, binder concentration: 1:10,000 dilution.
Where [13] appears, read: peptide modifications: H3R2cit H3K4me3, binder concentration: 1:2,000 dilution.
Where [14] appears, read: peptide modifications: H3R2cit H3K4me3, binder concentration: 1:10,000 dilution.
Setting [15] is: peptide modifications: H3K4me3 H3K9me2, binder concentration: 1:2,000 dilution.
Setting [16] is: peptide modifications: H3K4me3 H3K9me2, binder concentration: 1:10,000 dilution.
[17] abbreviates: peptide modifications: H3R2cit H3K4ac, binder concentration: 1:2,000 dilution.
Setting [18] is: peptide modifications: H3R2cit H3K4ac, binder concentration: 1:10,000 dilution.
The mark [19] stands for this setting: peptide modifications: H3K4me3 H3K9me1, binder concentration: 1:2,000 dilution.
[20] abbreviates: peptide modifications: H3K4me3 H3K9me1, binder concentration: 1:10,000 dilution.
Where [21] appears, read: peptide modifications: H3K9me2, binder concentration: 1:2,000 dilution.
Where [22] appears, read: peptide modifications: H3K9me2, binder concentration: 1:10,000 dilution.
Where [23] appears, read: peptide modifications: H3R2cit H3K4me2, binder concentration: 1:2,000 dilution.
The mark [24] stands for this setting: peptide modifications: H3R2cit H3K4me2, binder concentration: 1:10,000 dilution.

For the molecule ARTKQTARKSTGG [H3 1-13 A Rcit T K Q T A R Kme2 S T G G], the “peptide microarray binding signal” value in test [1] (peptide modifications: H3R2cit H3K9me2, binder concentration: 50 nM) came to 0.0526 ± 0.0021; in test [1] (peptide modifications: H3R2cit H3K9me2, binder concentration: 500 nM) it was 0.112 ± 0.0057; in test [2] (peptide modifications: H3R2cit H3K9me2, binder concentration: 10 nM), 0.0306 ± 0.0059; in test [2] (peptide modifications: H3R2cit H3K9me2, binder concentration: 100 nM) it was 0.056 ± 0.011; in test [3] (setting [5]) it was 0.0151 ± 0.001; in test [3] (setting [6]) it was 0.013 ± 0.0011. For the same molecule, the “peptide microarray binding signal” value was determined as 0.0265 ± 0.0012 in test [4] (setting [5]) and 0.00986 ± 0.00045 in test [4] (setting [6]).
For ARTKQTARKSTGG [H3 1-13 A R T Kme3 Q T A R Kme3 S T G G], the “peptide microarray binding signal” value in test [1] (peptide modifications: H3K4me3 H3K9me3, binder concentration: 50 nM) came to 0.0752 ± 0.0036; in test [1] (peptide modifications: H3K4me3 H3K9me3, binder concentration: 500 nM), 0.159 ± 0.022; in test [2] (peptide modifications: H3K4me3 H3K9me3, binder concentration: 10 nM), 0.582 ± 0.018; in test [2] (peptide modifications: H3K4me3 H3K9me3, binder concentration: 100 nM), 0.742 ± 0.14; in test [3] (setting [7]), 1 ± 0.19; in test [3] (setting [8]), 1 ± 0.19. Further, the “peptide microarray binding signal” value is 0.46 ± 0.11 in test [4] (setting [7]) and 0.321 ± 0.037 in test [4] (setting [8]).
Take ARTKQTARKSTGG [H3 1-13 A R T K Q T A R Kme2 Sph T G G]: the “peptide microarray binding signal” value in test [1] (peptide modifications: H3K9me2 H3S10ph, binder concentration: 50 nM) turned out to be 0.0356 ± 0.0038; in test [1] (peptide modifications: H3K9me2 H3S10ph, binder concentration: 500 nM), 0.0593 ± 0.0025; in test [2] (peptide modifications: H3K9me2 H3S10ph, binder concentration: 10 nM) it was 0.00615 ± 8.7e-05; in test [2] (peptide modifications: H3K9me2 H3S10ph, binder concentration: 100 nM), 0.0145 ± 0.0016; in test [3] (setting [9]), 0.00119 ± 1.7e-05; in test [3] (setting [10]) it was 0.000456 ± 3.6e-05. Moreover, the entries for the “peptide microarray binding signal” value in test [4] (setting [9]) and in test [4] (setting [10]) were 0.0144 ± 0.0017 and 0.00375 ± 0.00021, respectively.
On to ARTKQTARKSTGG [H3 1-13 A Rcit T K Q T A R Kac S T G G], for which the “peptide microarray binding signal” value in test [1] (peptide modifications: H3R2cit H3K9ac, binder concentration: 50 nM) was determined as 0.0152 ± 0.00082; in test [1] (peptide modifications: H3R2cit H3K9ac, binder concentration: 500 nM) it was 0.0454 ± 0.005; in test [2] (peptide modifications: H3R2cit H3K9ac, binder concentration: 10 nM), 0.0489 ± 0.0051; in test [2] (peptide modifications: H3R2cit H3K9ac, binder concentration: 100 nM), 0.0881 ± 0.024; in test [3] (setting [11]), 0.0231 ± 0.0037; in test [3] (setting [12]), 0.0127 ± 0.00061. In addition, the “peptide microarray binding signal” value was determined as 0.00818 ± 0.001 in test [4] (setting [11]) and 0.00502 ± 0.00055 in test [4] (setting [12]).
As to ARTKQTARKSTGG [H3 1-13 A Rcit T Kme3 Q T A R K S T G G], the “peptide microarray binding signal” value in test [1] (peptide modifications: H3R2cit H3K4me3, binder concentration: 50 nM) came out at 0.0156 ± 0.00085; in test [1] (peptide modifications: H3R2cit H3K4me3, binder concentration: 500 nM) it was 0.0357 ± 0.0095; in test [2] (peptide modifications: H3R2cit H3K4me3, binder concentration: 10 nM) it was 0.131 ± 0.042; in test [2] (peptide modifications: H3R2cit H3K4me3, binder concentration: 100 nM), 0.19 ± 0.089; in test [3] (setting [13]), 0.476 ± 0.19; in test [3] (setting [14]), 0.28 ± 0.066. In addition, the “peptide microarray binding signal” value was 0.0852 ± 0.028 in test [4] (setting [13]) and 0.0601 ± 0.039 in test [4] (setting [14]).
On to ARTKQTARKSTGG [H3 1-13 A R T Kme3 Q T A R Kme2 S T G G], for which the “peptide microarray binding signal” value in test [1] (peptide modifications: H3K4me3 H3K9me2, binder concentration: 50 nM) was 0.0174 ± 0.00053; in test [1] (peptide modifications: H3K4me3 H3K9me2, binder concentration: 500 nM) it was 0.0402 ± 0.003; in test [2] (peptide modifications: H3K4me3 H3K9me2, binder concentration: 10 nM) it was 0.735 ± 0.11; in test [2] (peptide modifications: H3K4me3 H3K9me2, binder concentration: 100 nM), 0.869 ± 0.12; in test [3] (setting [15]) it was 0.929 ± 0.063; in test [3] (setting [16]) it was 0.889 ± 0.23. Moreover, the “peptide microarray binding signal” value worked out at 0.11 ± 0.025 in test [4] (setting [15]) and 0.0347 ± 0.004 in test [4] (setting [16]).
For the molecule ARTKQTARKSTGG [H3 1-13 A Rcit T Kac Q T A R K S T G G], the “peptide microarray binding signal” value was 0.0109 ± 0.00013 in test [1] (peptide modifications: H3R2cit H3K4ac, binder concentration: 50 nM); 0.045 ± 0.0051 in test [1] (peptide modifications: H3R2cit H3K4ac, binder concentration: 500 nM); 0.0563 ± 0.014 in test [2] (peptide modifications: H3R2cit H3K4ac, binder concentration: 10 nM); 0.125 ± 0.011 in test [2] (peptide modifications: H3R2cit H3K4ac, binder concentration: 100 nM); 0.00725 ± 0.0029 in test [3] (setting [17]); 0.00656 ± 0.0011 in test [3] (setting [18]). Besides, the “peptide microarray binding signal” value was 0.00782 ± 0.0003 in test [4] (setting [17]) and 0.0049 ± 0.00038 in test [4] (setting [18]).
In the case of ARTKQTARKSTGG [H3 1-13 A R T Kme3 Q T A R Kme S T G G], the “peptide microarray binding signal” value was determined as 0.0117 ± 0.0004 in test [1] (peptide modifications: H3K4me3 H3K9me1, binder concentration: 50 nM); 0.025 ± 0.0009 in test [1] (peptide modifications: H3K4me3 H3K9me1, binder concentration: 500 nM); 0.411 ± 0.074 in test [2] (peptide modifications: H3K4me3 H3K9me1, binder concentration: 10 nM); 0.338 ± 0.07 in test [2] (peptide modifications: H3K4me3 H3K9me1, binder concentration: 100 nM); 0.484 ± 0.13 in test [3] (setting [19]); 0.592 ± 0.25 in test [3] (setting [20]). In addition, the “peptide microarray binding signal” value was 0.108 ± 0.018 in test [4] (setting [19]) and 0.0413 ± 0.0047 in test [4] (setting [20]).
On to ARTKQTARKSTGG [H3 1-13 A R T K Q T A R Kme2 S T G G], for which the “peptide microarray binding signal” value in test [1] (peptide modifications: H3K9me2, binder concentration: 50 nM) came to 0.0139 ± 0.0015; in test [1] (peptide modifications: H3K9me2, binder concentration: 500 nM), 0.0282 ± 0.0022; in test [2] (peptide modifications: H3K9me2, binder concentration: 10 nM), 0.00668 ± 0.00014; in test [2] (peptide modifications: H3K9me2, binder concentration: 100 nM) it was 0.00935 ± 0.00046; in test [3] (setting [21]), 0.00104 ± 0.0001; in test [3] (setting [22]), 0.000571 ± 1.1e-05. Further, the “peptide microarray binding signal” value in test [4] (setting [21]) was 0.00128 ± 6.2e-05; in test [4] (setting [22]), 0.000923 ± 9.6e-06.
With ARTKQTARKSTGG [H3 1-13 A Rcit T Kme2 Q T A R K S T G G], the “peptide microarray binding signal” value in test [1] (peptide modifications: H3R2cit H3K4me2, binder concentration: 50 nM) came to 0.00959 ± 0.00044; in test [1] (peptide modifications: H3R2cit H3K4me2, binder concentration: 500 nM), 0.0222 ± 0.0016; in test [2] (peptide modifications: H3R2cit H3K4me2, binder concentration: 10 nM) it was 0.0839 ± 0.0012; in test [2] (peptide modifications: H3R2cit H3K4me2, binder concentration: 100 nM), 0.149 ± 0.043; in test [3] (setting [23]) it was 0.126 ± 0.023; in test [3] (setting [24]), 0.128 ± 0.017. Besides, the “peptide microarray binding signal” value was determined as 0.00533 ± 0.00032 in test [4] (setting [23]) and 0.00352 ± 0.00019 in test [4] (setting [24]).
